Results from PubChem BioAssay AID1159580 (chemical genetic matrix, 2015).
Screen size: about 5,500 compounds; about 2,000 (36%) were called active. Roughly 18% stayed inconclusive and do not appear here. Cut-off read from the data, not from the text of the source: active = normalized growth mostly below about 0.91 (no sharp cut-off); inconclusive = no clear call, values can overlap the other calls; inactive = mostly above about 0.92. The list shows a part of the results.

Test: chemical genetic growth profiling, strain panel (AID 1159580);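 note: tested at 20 µM; growth read once vehicle control cultures reached saturation at 30 °C; 1 = growth at the plate median or of vehicle wells; lower values mean less growth of the strain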
Conditions: growth OD

Measured: normalized growth

CCCC(=O)O[C@]1(C(=O)CO)CCC2[C@@H]3CCC4=CC(=O)CC[C@]4(C)C3[C@@H](O)C[C@@]21C (stereo not given in full)
inactive: S. cerevisiae deletion strains, locus YJR066W, strain TOR1, stronger effect = lower value 0.99 | S. cerevisiae deletion strains, locus YKL009W, strain mrt4, stronger effect = lower value 0.958 | S. cerevisiae deletion strains, locus YKL068W, stronger effect = lower value 1.02 | S. cerevisiae deletion strains, locus YKL085W, strain MDH1 (second series), stronger effect = lower value 1.01 | S. cerevisiae deletion strains, locus YKL085W, strain MDH1, stronger effect = lower value 1.01 | S. cerevisiae deletion strains, locus YKL160W, strain elf1, stronger effect = lower value 1.01 | S. cerevisiae deletion strains, locus YKL190W, strain CNB1, stronger effect = lower value 1 | S. cerevisiae deletion strains, locus YKR001C, strain vps1, stronger effect = lower value 0.982 | S. cerevisiae deletion strains, locus YKR026C, strain gcn3, stronger effect = lower value 1.01 | S. cerevisiae deletion strains, locus YKR091W, strain srl3, stronger effect = lower value 1 | S. cerevisiae deletion strains, locus YLL001W, strain dnm1, stronger effect = lower value 1.01 | S. cerevisiae deletion strains, locus YLL026W, stronger effect = lower value 1 | S. cerevisiae deletion strains, locus YLL041C, strain sdh2, stronger effect = lower value 1 | S. cerevisiae deletion strains, locus YLR027C, strain aat2, stronger effect = lower value 1 | S. cerevisiae deletion strains, locus YLR039C, strain RIC1, stronger effect = lower value 0.988 | S. cerevisiae deletion strains, locus YLR058C, strain SHM2, stronger effect = lower value 1.01 | S. cerevisiae deletion strains, locus YLR102C, strain apc9, stronger effect = lower value 0.985 | S. cerevisiae deletion strains, locus YLR113W, strain HOG1, stronger effect = lower value 1.07 | S. cerevisiae deletion strains, locus YLR221C, strain rsa3, stronger effect = lower value 1.01 | S. cerevisiae deletion strains, locus YLR258W, strain gsy2, stronger effect = lower value 1.01 | S. cerevisiae deletion strains, locus YLR262C, strain YPT6 (second series), stronger effect = lower value 1.01 | S. cerevisiae deletion strains, locus YLR262C, strain YPT6, stronger effect = lower value 1.01 | S. cerevisiae deletion strains, locus YLR268W, strain sec22, stronger effect = lower value 0.988 | S. cerevisiae deletion strains, locus YLR320W, strain mms22, stronger effect = lower value 1.02 | S. cerevisiae deletion strains, locus YLR330W, strain CHS5, stronger effect = lower value 1.01 | S. cerevisiae deletion strains, locus YLR342W, strain FKS1 (second series), stronger effect = lower value 0.996 | S. cerevisiae deletion strains, locus YLR342W, strain FKS1, stronger effect = lower value 1.02 | S. cerevisiae deletion strains, locus YLR357W, strain rsc2, stronger effect = lower value 1 | S. cerevisiae deletion strains, locus YLR370C, strain arc18, stronger effect = lower value 1.01 | S. cerevisiae deletion strains, locus YLR371W, strain rom2, stronger effect = lower value 0.996 | S. cerevisiae deletion strains, locus YLR384C, strain iki3, stronger effect = lower value 1.01 | S. cerevisiae deletion strains, locus YLR418C, strain cdc73, stronger effect = lower value 0.934 | S. cerevisiae deletion strains, locus YML016C, strain PPZ1, stronger effect = lower value 1.01 | S. cerevisiae deletion strains, locus YML032C, strain rad52, stronger effect = lower value 0.948 | S. cerevisiae deletion strains, locus YML120C, strain ndi1, stronger effect = lower value 0.992 | S. cerevisiae deletion strains, locus YML124C, strain tub3, stronger effect = lower value 0.996 | S. cerevisiae deletion strains, locus YMR058W, strain fet3, stronger effect = lower value 1.01 | S. cerevisiae deletion strains, locus YMR078C, strain ctf18, stronger effect = lower value 0.984 | S. cerevisiae deletion strains, locus YMR125W, strain sto1, stronger effect = lower value 1.02 | S. cerevisiae deletion strains, locus YMR129W, stronger effect = lower value 1.01 | S. cerevisiae deletion strains, locus YMR205C, strain PFK2, stronger effect = lower value 1.02 | S. cerevisiae deletion strains, locus YMR223W, strain ubp8, stronger effect = lower value 0.951 | S. cerevisiae deletion strains, locus YMR231W, strain pep5, stronger effect = lower value 1.01 | S. cerevisiae deletion strains, locus YMR263W, strain SAP30, stronger effect = lower value 1.01 | S. cerevisiae deletion strains, locus YMR307W, strain GAS1, stronger effect = lower value 0.999 | S. cerevisiae deletion strains, locus YNL067W, strain RPL9B, stronger effect = lower value 1.01 | S. cerevisiae deletion strains, locus YNL071W, strain lat1, stronger effect = lower value 1 | S. cerevisiae deletion strains, locus YNL128W, strain TEP1, stronger effect = lower value 0.994 | S. cerevisiae deletion strains, locus YNL153C, strain GIM3, stronger effect = lower value 1.02 | S. cerevisiae deletion strains, locus YNL183C, strain NPR1, stronger effect = lower value 0.995 | S. cerevisiae deletion strains, locus YNL209W, strain ssb2, stronger effect = lower value 1 | S. cerevisiae deletion strains, locus YNL233W, strain BNI4, stronger effect = lower value 1.02 | S. cerevisiae deletion strains, locus YNL248C, strain rpa49, stronger effect = lower value 1.02 | S. cerevisiae deletion strains, locus YNL250W, strain rad50, stronger effect = lower value 0.983 | S. cerevisiae deletion strains, locus YNL271C, strain bni1, stronger effect = lower value 0.992 | S. cerevisiae deletion strains, locus YNL298W, strain CLA4, stronger effect = lower value 0.972 | S. cerevisiae deletion strains, locus YNL307C, strain MCK1, stronger effect = lower value 0.982 | S. cerevisiae deletion strains, locus YNL322C, strain KRE1 (second series), stronger effect = lower value 1.01 | S. cerevisiae deletion strains, locus YNR049C, strain mso1, stronger effect = lower value 1.01 | S. cerevisiae deletion strains, locus YNR052C, strain pop2, stronger effect = lower value 0.975 | S. cerevisiae deletion strains, locus YOL006C, strain TOP1, stronger effect = lower value 1.06 | S. cerevisiae deletion strains, locus YOL012C, strain htz1 1.05 | S. cerevisiae deletion strains, locus YOL147C, strain pex11, stronger effect = lower value 0.982 | S. cerevisiae deletion strains, locus YOR001W, strain rrp6, stronger effect = lower value 1.02 | S. cerevisiae deletion strains, locus YOR061W, strain CKA2, stronger effect = lower value 1.01 | S. cerevisiae deletion strains, locus YOR069W, strain VPS5, stronger effect = lower value 1 | S. cerevisiae deletion strains, locus YOR070C, strain gyp1, stronger effect = lower value 1 | S. cerevisiae deletion strains, locus YOR080W, strain dia2, stronger effect = lower value 0.997 | S. cerevisiae deletion strains, locus YOR083W, strain WHI5, stronger effect = lower value 1 | S. cerevisiae deletion strains, locus YOR106W, strain vam3, stronger effect = lower value 1 | S. cerevisiae deletion strains, locus YOR136W, strain idh2, stronger effect = lower value 0.983 | S. cerevisiae deletion strains, locus YOR144C, strain elg1, stronger effect = lower value 0.977 | S. cerevisiae deletion strains, locus YOR184W, strain ser1, stronger effect = lower value 0.963 | S. cerevisiae deletion strains, locus YOR231W, strain MKK1, stronger effect = lower value 1.09 | S. cerevisiae deletion strains, locus YOR265W, strain rbl2, stronger effect = lower value 1 | S. cerevisiae deletion strains, locus YOR270C, strain vph1, stronger effect = lower value 1.01 | S. cerevisiae deletion strains, locus YOR290C, strain snf2, stronger effect = lower value 1 | S. cerevisiae deletion strains, locus YOR316C, strain cot1, stronger effect = lower value 0.994 | S. cerevisiae deletion strains, locus YPL051W, strain arl3, stronger effect = lower value 1 | S. cerevisiae deletion strains, locus YPL055C, strain LGE1, stronger effect = lower value 1.04 | S. cerevisiae deletion strains, locus YPL078C, strain atp4, stronger effect = lower value 1.01 | S. cerevisiae deletion strains, locus YPL106C, strain sse1, stronger effect = lower value 1.02 | S. cerevisiae deletion strains, locus YPL240C, strain hsp82, stronger effect = lower value 1 | S. cerevisiae deletion strains, locus YPL256C, strain CLN2, stronger effect = lower value 1.05 | S. cerevisiae deletion strains, locus YPR119W, strain clb2, stronger effect = lower value 0.993 | S. cerevisiae deletion strains, locus YPR141C, strain kar3, stronger effect = lower value 1.01 | S. cerevisiae deletion strains, locus YPR163C, strain tif3, stronger effect = lower value 1.01 | S. cerevisiae deletion strains, locus YPR167C, strain met16, stronger effect = lower value 0.99 | S. cerevisiae deletion strains, strain wtn01, stronger effect = lower value 0.961 | S. cerevisiae strains, strain wild type, stronger effect = lower value 1.01
